The source of these data is PubChem BioAssay (NCI).

Common to all, as to experiment: NCI-60 one-dose screen, 48 h (100 = growth as untreated, 0 = no growth, -100 = all killed)
Assay [1] concerns NCI-H23 lung. The following applies: 10 µM unless noted.
In assay [2] the test system is NCI-H322M lung. The following applies: 10 µM unless noted.
For assay [3], the system named is HOP-62 NSCLC. The following applies: 10 µM unless noted.
The subject of assay [4] is NCI-H460 lung. The following applies: 10 µM unless noted.
In assay [5] the test system is HOP-92 NSCLC. The following applies: 10 µM unless noted.
For assay [6], the system named is NCI-H522 lung. To be noted: 10 µM.
For assay [7], the system named is A549/ATCC NSCLC. The following applies: 10 µM unless noted.
The test system of assay [8] is 786-0 renal. The following applies: 10 µM unless noted.

Compounds without any hit were thinned out: in the full panel of roughly 83,000, 20% have a hit.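 Compound tested at a single concentration for 48 hours in 96-well plates; a percent growth value below 10 was scored as active.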 Unmarked numbers belong to inactive results. Active and inactive are the calls of the source.

Take `COc1cc(/C=N/NC(=O)c2cnn3c2NC(c2ccccc2)C3)ccc1OC1CCCC1` (stereo not drawn): the growth in assay [1] was 50%; in assay [2] it was 32.9%; in assay [3], 35.1%; in assay [4], 2.88% (active); in assay [5], 45.7%; in assay [6] it was 11.7%. Also, the values for the growth in assay [7] and in assay [8] were 40.6% and 9.01% (active), respectively.
`CC(=O)OC[C@H](O)[C@@]1(O)CC[C@H]2[C@@H]3CCC4=CC(=O)CC[C@]4(C)[C@H]3[C@@H](O)C[C@@]21C`: the growth in assay [1] was 103%; in assay [2], 112%; in assay [3], 115%; in assay [4] it was 97.3%; in assay [5], 81.7%; in assay [6] it was 99.6%. The growth in assay [7] was 83.1%; in assay [8], 104%.
In the case of `CCCCCCCC/C=C\CCCCCCCCOc1cccc(CC(=O)NCC[N+]2(C)CCOCC2)c1`, the growth in assay [1] was 90.4%; in assay [2], 101%; in assay [3] it was 66.3%; in assay [4], 67%; in assay [5] it was 86.4%; in assay [6], 77%. For the same molecule, the values for the growth in assay [7] and in assay [8] were 90.6% and 94.9%, respectively.
Take `CCN1CCN(c2nc3ccccc3c3c(=O)c4cc(F)ccc4sc23)CC1`: the growth in assay [1] is 85.6%; in assay [2], 81.2%; in assay [3], 73.2%; in assay [4] it was 38.5%; in assay [5], 40.2%; in assay [6] it was 76.7%. Besides, the figures for the growth in assay [7] and in assay [8] were 58.4% and 60.6%, respectively.
With `O=c1c2cc(F)ccc2oc2c(NCCNCCO)nc3ccccc3c12`, the growth is 53% in assay [1]; 36.1% in assay [2]; 35.5% in assay [3]; 13.1% in assay [4]; 38.4% in assay [5]; 39.8% in assay [6]. For the same molecule, the growth is 45.1% in assay [7] and 42% in assay [8].
On to `CN1CCN(c2ccc3nc(-c4ccc5nc(-c6ccc(C(F)(F)F)cc6)[nH]c5c4)[nH]c3c2)CC1`, for which the growth is 68.2% in assay [1]; 80.1% in assay [2]; 51.3% in assay [3]; 30.9% in assay [4]; 59.3% in assay [5]; 64.1% in assay [6]. Besides, the values for the growth in assay [7] and in assay [8] were 89.8% and 69.6%, respectively.
In the case of `O=C1c2c(c3c4cc(Br)ccc4[nH]c3c3ccc4ccccc4c23)C(=O)N1O`, the growth is 95.7% in assay [1]; 96.9% in assay [2]; 79.6% in assay [3]; 83.8% in assay [4]; 140% in assay [5]; 63.2% in assay [6]. Besides, the growth is 95.6% in assay [7] and 106% in assay [8].
Consider `NC(=S)N/N=C1\c2ccccc2-c2c(F)c(F)c(F)c(F)c21`, for which the growth in assay [1] was 72.4%; in assay [2] it was 93.5%; in assay [3] it was 75.6%; in assay [4], 76.6%; in assay [5], 87%; in assay [6], 57.4%. In addition, the results for the growth in assay [7] and in assay [8] were 87.5% and 88.8%, respectively.
For the molecule `O=C1/C(=C/c2ccc([N+](=O)[O-])cc2)Oc2ccc(O)cc21`, the growth in assay [1] was 75.8%; in assay [2], 106%; in assay [3] it was 50.6%; in assay [4] it was 40.9%; in assay [5], 93.7%; in assay [6] it was 75.4%. The values for the growth in assay [7] and in assay [8] were 70.8% and 96%, respectively.
On to `C[C@]1(CO)C[C@@H](O)C[C@]2(C)[C@@H]1CC[C@@]13C[C@@H]4[C@@H](C[C@H]12)[C@]4(C)C3`, for which the growth in assay [1] is 108%; in assay [2] it was 103%; in assay [3], 101%; in assay [4] it was 104%; in assay [5], 103%; in assay [6], 101%. Besides, the growth in assay [7] was 102%; in assay [8], 104%.
As for `O=C(c1cnn2c1NC(c1ccc(F)cc1)C2)N1CCCCC1` (stereo not drawn), the growth is 105% in assay [1]; 112% in assay [2]; 92.1% in assay [3]; 105% in assay [4]; 97% in assay [5]; 93.3% in assay [6]. Besides, the values for the growth in assay [7] and in assay [8] were 98.2% and 106%, respectively.
As to `COc1cccc(OC)c1OC(=O)c1ccccc1`, the growth in assay [1] is 100%; in assay [2], 109%; in assay [3], 110%; in assay [4], 102%; in assay [5] it was 82.5%; in assay [6] it was 95.5%. Further, the figures for the growth in assay [7] and in assay [8] were 96.5% and 106%, respectively.
As for `COC(=O)[C@@]12CC[C@@H](C)[C@]3(C[C@@H](c4ccoc4)OC3=O)[C@H]1CC[C@@H]1O[C@@]12C`, the growth was 96.1% in assay [1]; 104% in assay [2]; 94.2% in assay [3]; 103% in assay [4]; 92.4% in assay [5]; 84.9% in assay [6]. In addition, the growth in assay [7] is 103%; in assay [8] it was 99.3%.
In the case of `COc1ccc(/C=C/C(=O)N2CCC(O)CC2)cc1OC1CCCC1`, the growth was 103% in assay [1]; 108% in assay [2]; 95.1% in assay [3]; 104% in assay [4]; 95.7% in assay [5]; 87.1% in assay [6]. The growth is 91.4% in assay [7] and 104% in assay [8].
As to `COc1ccc(NS(=O)(=O)c2ccc(-c3cnc(C4CC4)o3)cc2)cc1`, the growth in assay [1] was 71.9%; in assay [2], 91.8%; in assay [3], 54.8%; in assay [4], 33.2%; in assay [5], 63%; in assay [6] it was 51%. The growth in assay [7] is 54.7%; in assay [8], 81.3%.
As to `O=C1CCC(N2Cc3c(C#CCCCNC(=O)c4cc5c(o4)C(=O)c4ccccc4C5=O)cccc3C2=O)C(=O)N1` (stereo not drawn), the growth in assay [1] was -80.1% (active); in assay [2], -88.2% (active); in assay [3], -65.3% (active); in assay [4] it was -82% (active); in assay [5], 52.3%; in assay [6], -61.2% (active). In addition, the growth in assay [7] is 30%; in assay [8], 49.7%.
Regarding `COc1cccc2c(=O)c3c(sc12)c(NCCN(C)C)nc1ccccc13`, the growth in assay [1] is 32.4%; in assay [2], 26.2%; in assay [3], 27.2%; in assay [4] it was -53.1% (active); in assay [5] it was -3.75% (active); in assay [6] it was 29.1%. For the same molecule, the values for the growth in assay [7] and in assay [8] were 7.73% (active) and 28.7%, respectively.
Turning to `O=c1oc2ccccc2cc1-c1csc(N=Nc2c(O)[nH]c3ccc(Br)cc23)n1`, the growth is 98.6% in assay [1]; 102% in assay [2]; 104% in assay [3]; 100% in assay [4]; 123% in assay [5]; 99.5% in assay [6]. Further, the values for the growth in assay [7] and in assay [8] were 93.8% and 103%, respectively.
As for `CCCN1CCN(c2ccc3nc(-c4ccc5nc(-c6ccc(C(F)(F)F)cc6)[nH]c5c4)[nH]c3c2)CC1`, the growth in assay [1] is -77.1% (active); in assay [2], -95.7% (active); in assay [3] it was -62.6% (active); in assay [4], -88.5% (active); in assay [5] it was 63%; in assay [6] it was -43.4% (active). Also, the growth in assay [7] is -65.1% (active); in assay [8], -90.2% (active).
Regarding `CCCCCCCCCCCCCCn1c2ccccc2c2c3c(c4c5cc(OC)ccc5oc4c21)C(=O)NC3=O`, the growth in assay [1] was 103%; in assay [2], 106%; in assay [3], 117%; in assay [4], 100%; in assay [5] it was 106%; in assay [6] it was 98%. Besides, the growth in assay [7] and in assay [8] was 103% in each case.
With `CCC(C)Oc1cc(/C=N/NC(=O)c2cnn3c2NC(c2ccccc2)C3)ccc1OC` (stereo not drawn), the growth in assay [1] is 58%; in assay [2] it was 45%; in assay [3] it was 37.2%; in assay [4], 11.5%; in assay [5] it was 71.8%; in assay [6] it was 10.7%. Besides, the values for the growth in assay [7] and in assay [8] were 43.6% and 47.6%, respectively.
As for `Cl.Fc1c[c-]c(-c2ccccn2)c(F)c1.[Pt].c1ccc([PH+](CC[PH+](c2ccccc2)c2ccccc2)c2ccccc2)cc1`, the growth is -77.2% (active) in assay [1]; -98.8% (active) in assay [2]; -65.8% (active) in assay [3]; -75.3% (active) in assay [4]; -77.4% (active) in assay [5]; -58.4% (active) in assay [6]. In addition, the values for the growth in assay [7] and in assay [8] were -52.9% (active) and -79.4% (active), respectively.
For `O=c1oc2ccccc2cc1-c1csc(N/N=C/c2cc3ccccc3nc2Cl)n1`, the growth in assay [1] was 99.8%; in assay [2], 103%; in assay [3], 109%; in assay [4], 99.7%; in assay [5], 97.5%; in assay [6], 93.3%. For the same molecule, the growth in assay [7] is 92.8%; in assay [8] it was 107%.
In the case of `CCOC(=O)c1cnn(CC(O)c2ccc(F)cc2)c1NC(=O)Nc1ccccc1F` (stereo not drawn), the growth in assay [1] was 98.4%; in assay [2], 103%; in assay [3], 101%; in assay [4] it was 105%; in assay [5], 102%; in assay [6] it was 92.2%. Besides, the growth in assay [7] is 103%; in assay [8], 90.3%.
Consider `CCC12CCC3c4ccc(O)cc4CCC3C1CC(O)C2O` (stereo not drawn), for which the growth in assay [1] was 68%; in assay [2] it was 102%; in assay [3], 83.2%; in assay [4] it was 88%; in assay [5], 72.3%; in assay [6] it was 37.4%. The growth in assay [7] was 61.7%; in assay [8], 92.5%.
Turning to `Cc1cccc2c(=O)c3c(sc12)c(NCCNCCO)nc1ccccc13`, the growth is 55.3% in assay [1]; 37.7% in assay [2]; 22.6% in assay [3]; 9.95% (active) in assay [4]; 33.1% in assay [5]; 29.1% in assay [6]. For the same molecule, the growth in assay [7] is 37.7%; in assay [8], 52.9%.
Consider `COC(=O)c1c2c(c(C)[n+]([O-])c1C)C(=O)C=C(NCc1ccc(F)c(Cl)c1)C2=O`, for which the growth was -65.9% (active) in assay [1]; -38.9% (active) in assay [2]; -51.9% (active) in assay [3]; -38.7% (active) in assay [4]; -42.6% (active) in assay [5]; -39.4% (active) in assay [6]. The growth was -47.4% (active) in assay [7] and 3.92% (active) in assay [8].
On to `O=C(CC(O)c1ccccc1)Nc1ccccn1` (stereo not drawn), for which the growth in assay [1] was 98.6%; in assay [2], 93.3%; in assay [3], 103%; in assay [4], 112%; in assay [5], 77%; in assay [6] it was 96%. For the same molecule, the results for the growth in assay [7] and in assay [8] were 95.8% and 102%, respectively.
`O=S(=O)(Nc1ccc(Cl)c(Cl)c1)c1ccc(-c2cnc(C3CC3)o2)cc1`: the growth was 39.6% in assay [1]; 40.7% in assay [2]; 24% in assay [3]; 4.29% (active) in assay [4]; 48% in assay [5]; 6.78% (active) in assay [6]. The growth was 25.5% in assay [7] and 46.3% in assay [8].
For the molecule `CCCCC(O)Cn1ncc(C(=O)OCC)c1NC(=O)NCc1ccccc1C(F)(F)F` (stereo not drawn), the growth in assay [1] is 98.1%; in assay [2], 105%; in assay [3], 93.4%; in assay [4], 103%; in assay [5], 84.7%; in assay [6], 88.3%. The growth in assay [7] was 89.1%; in assay [8], 93.2%.
As to `NS(=O)(=O)c1ccc(C(=O)N/N=C(\CS(=O)(=O)c2ccccc2)c2cc3cc(Br)ccc3o2)cc1`, the growth was 80.7% in assay [1]; 103% in assay [2]; 96% in assay [3]; 96.3% in assay [4]; 77.2% in assay [5]; 80.2% in assay [6]. Besides, the growth in assay [7] is 87%; in assay [8], 101%.
